# Where “and” joins values, the source holds several entries; their conditions need not be identical. Equal entries are not always repeated. Results filed as inconclusive are left out. Calls of active or inactive are those of the source. Rule for the calls: active = hit-call score of the fitted dose curve at least 0.9, where 1 is the maximum; inconclusive = response in the unintended direction; inactive = score below 0.9.
# Tests used:
# [1] = biological target: Mitogen-activated protein kinase 3 (Homo sapiens) (UniProt P27361); test: NVS_ENZ_hMAPK3: NovaScreen (NVS) Enzymatic Assay for human Mitogen-Activated Protein Kinase 3 (MAPK 3) (AID 2283177)
# Procedure, shortened: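 Cell-free enzymatic assay with recombinant protein and specific substrate; fluorescence and electrophoretic mobility shift read-out 1 h after dosing. Primary screen duplicate at 25 uM; actives then run in concentration-response up to 50 uM, loss of signal versus DMSO.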
# [2] = biological target: human MAP Kinase-Activated Protein Kinase 2 (MAPKAPK2), MAPKAPK2 (gene 9261) (UniProt P49137); test: NVS_ENZ_hMAPKAPK2: NovaScreen (NVS) Enzymatic Assay for human MAP Kinase-Activated Protein Kinase 2 (MAPKAPK2) (AID 2283178)
# Procedure, shortened: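 Cell-free recombinant human MAPKAPK2 activity measured by fluorescence with electrophoretic mobility shift separation of substrate and product, 1 hr after dosing. Loss of signal versus DMSO; primary screen at 25 uM, concentration-response up to 50 uM.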
# [3] = biological target: human MET Proto-Oncogene, Receptor Tyrosine Kinase (MET), MET (gene 4233) (UniProt P08581); test: NVS_ENZ_hMet: NovaScreen (NVS) Enzymatic Assay for human MET Proto-Oncogene, Receptor Tyrosine Kinase (MET) (AID 2283180)
# Procedure, shortened: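 Cell-free MET kinase assay using recombinant protein and fluorescent substrate, with mobility-shift separation; read 1 h after dosing. Primary duplicate at 25 uM; actives in singleton concentration-response to 50 uM maximum. Signal loss versus DMSO.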
# [4] = biological target: human NIMA (Never In Mitosis Gene A)-Related Kinase 2 (NEK2), NEK2 (gene 4751) (UniProt P51955); test: NVS_ENZ_hNEK2: NovaScreen (NVS) Enzymatic Assay for human NIMA (Never In Mitosis Gene A)-Related Kinase 2 (NEK2) (AID 2283188)
# Procedure, shortened: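 Cell-free NEK2 enzyme activity after 1 h exposure, read by fluorescence with electrophoretic mobility shift separating substrate and product. Primary screen in duplicate at 25 uM; actives then run as concentration series. Loss of signal versus DMSO scored.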
# [5] = biological target: human p21 Activated Kinase 4 (PAK4), PAK4 (gene 10298) (UniProt O96013); test: NVS_ENZ_hPAK4: NovaScreen (NVS) Enzymatic Assay for human p21 Activated Kinase 4 (PAK4) (AID 2283189)
# Procedure, shortened: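 Cell-free recombinant human PAK4 activity assay; fluorescent substrate and product separated by electrophoretic mobility shift, read 1 h after dosing. Initially tested in duplicate at 25 uM, relative to DMSO baseline.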
# [6] = biological target: cAMP-dependent protein kinase catalytic subunit alpha (Homo sapiens) (UniProt P17612); test: NVS_ENZ_hPKA: NovaScreen (NVS) Enzymatic Assay for human Protein Kinase A (PKA) (AID 2283192)
# Procedure, shortened: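 Recombinant human PKA with specific fluorescent substrate, product separated by electrophoretic mobility shift, read 1 h after dosing. Primary screen at 25 uM in duplicate; actives then run in concentration-response up to 50 uM, activity relative to DMSO.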
# [7] = biological target: human Phosphodiesterase 5 (PDE5), PDE5A (gene 8654) (UniProt O76074); test: NVS_ENZ_hPDE5: NovaScreen (NVS) Enzymatic Assay for human Phosphodiesterase 5 (PDE5) (AID 2283194)
# Procedure, shortened: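 Recombinant human PDE5 with specific substrate, read 1 h after dosing by fluorescence with electrophoretic mobility-shift separation of substrate and product. Initial single-concentration duplicate screen at 25 uM, actives followed in concentration series; loss of activity versus DMSO.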
# [8] = biological target: human Protein Tyrosine Phosphatase Non-receptor Type 1 (PTPN1), PTPN1 (gene 5770) (UniProt P18031); test: NVS_ENZ_hPTPN1: NovaScreen (NVS) Enzymatic Assay for human Protein Tyrosine Phosphatase Non-receptor Type 1 (PTPN1) (AID 2283201)
# Procedure, shortened: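 Cell-free fluorogenic-substrate activity assay on recombinant enzyme, read 1.33 h after dosing by fluorescence and electrophoretic mobility shift; loss of signal vs DMSO baseline. Primary screen in duplicate at 25 uM, hits then run in concentration-response up to 50 uM.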
# [9] = biological target: Tyrosine-protein phosphatase non-receptor type 11 (Homo sapiens) (UniProt Q06124); test: NVS_ENZ_hPTPN11: NovaScreen (NVS) Enzymatic Assay for human Protein Tyrosine Phosphatase Non-receptor Type 11 (PTPN11) (AID 2283202)
# Procedure, shortened: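 Recombinant human PTPN11 activity on a fluorescent substrate, with substrate/product separated by electrophoretic mobility shift; read 0.5 h after dosing, loss of signal vs DMSO. Duplicate 25 uM screen, then concentration-response up to 50 uM.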
# [10] = biological target: human Matrix Metalloproteinase-9 (MMP9), MMP9 (gene 4318) (UniProt P14780); test: NVS_ENZ_hMMP9: NovaScreen (NVS) Enzymatic Assay for human Matrix Metalloproteinase-9 (MMP9) (AID 2283190);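 note: cell-free recombinant MMP9 protease activity read by fluorescent substrate signal; active means inhibition seen as loss of fluorescence signal versus DMSO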
# Procedure, shortened: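 Cell-free fluorescence-intensity enzyme activity assay using extracted protein, read 1 h after dosing. Loss of signal versus DMSO baseline indicates inhibition; primary screen in duplicate at 25 uM, actives followed up in concentration series.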
# [11] = biological target: human Phosphodiesterase 10 (PDE10), PDE10A (gene 10846) (UniProt Q9Y233); test: NVS_ENZ_hPDE10: NovaScreen (NVS) Enzymatic Assay for human Phosphodiesterase 10 (PDE10) (AID 2283195)
# Procedure, shortened: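 Fluorescence/mobility-shift readout of PDE10A enzyme activity, taken 1 h post-dosing. Primary screen in duplicate at 25 uM; actives (e.g. ≥30% inhibition) retested as singleton concentration-response, top concentration 50 uM.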
# [12] = biological target: human Matrix Metalloproteinase-1 (MMP1), MMP1 (gene 4312) (UniProt P03956); test: NVS_ENZ_hMMP1: NovaScreen (NVS) Enzymatic Assay for human Matrix Metalloproteinase-1 (MMP1) (AID 2283181)
# Procedure, shortened: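 Human MMP1 enzyme activity measured by fluorescence 1 h after dosing, cell-free, with a specific substrate. Screened in duplicate at 25 uM; hits (e.g. 30% inhibition) run in concentration-response up to 50 uM; loss of signal versus DMSO.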
# [13] = biological target: human Matrix Metalloproteinase-3 (MMP3), MMP3 (gene 4314) (UniProt P08254); test: NVS_ENZ_hMMP3: NovaScreen (NVS) Enzymatic Assay for human Matrix Metalloproteinase-3 (MMP3) (AID 2283185)
# Procedure, shortened: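 Cell-free recombinant human MMP3 activity, fluorescence intensity read 1 h after dosing. Primary screen duplicate at 25 uM, actives retested in concentration series; loss of signal vs DMSO baseline.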
# [14] = biological target: human Mitogen- and Stress-activated Protein Kinase-1 (Msk1), RPS6KA5 (gene 9252) (UniProt O75582); test: NVS_ENZ_hMsk1: NovaScreen (NVS) Enzymatic Assay for human Mitogen- and Stress-activated Protein Kinase-1 (Msk1) (AID 2283187)
# Procedure, shortened: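 Recombinant kinase with fluorescent substrate; product separated by electrophoretic mobility shift, read 1 h after dosing. Screened in duplicate at 25 uM; hits (e.g. ≥30% inhibition) tested in concentration–response up to 50 uM. DMSO baseline.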
# [15] = biological target: human Phosphoinositide 3-kinase alpha (PI3Ka), PIK3CA (gene 5290) (UniProt P42336); test: NVS_ENZ_hPI3Ka: NovaScreen (NVS) Enzymatic Assay for human Phosphoinositide 3-kinase alpha (PI3Ka) (AID 2283196)
# Procedure, shortened: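 Enzyme activity as fluorescence after mobility-shift separation of substrate and product, 1 h reaction, recombinant human PI3Kα; concentration-response to 50 uM max for chemicals passing a 25 uM duplicate screen.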
# [16] = biological target: Serine/threonine-protein phosphatase PP1-alpha catalytic subunit (Homo sapiens) (UniProt P62136); test: NVS_ENZ_hPPP1CA: NovaScreen (NVS) Enzymatic Assay for human Protein Phosphatase 1 Aatalytic subunit Alpha (PPP1CA) (AID 2283200)
# Procedure, shortened: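 Recombinant enzyme activity read by fluorescence with electrophoretic mobility shift separating substrate from product, 1.33 h after dosing; loss of signal vs DMSO baseline. Primary screen in duplicate at 25 uM; actives retested in concentration-response up to 50 uM.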
# [17] = biological target: human Phosphodiesterase 4A1 (PDE4A1), PDE4A (gene 5141) (UniProt P27815); test: NVS_ENZ_hPDE4A1: NovaScreen (NVS) Enzymatic Assay for human Phosphodiesterase 4A1 (PDE4A1) (AID 2283191)
# Procedure, shortened: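 Cell-free recombinant human PDE4A1 with fluorescent substrate; product separated by electrophoretic mobility shift, 1 h. Screened at 25 uM, then up to 50 uM in concentration-response; loss of signal fitted against DMSO.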
# [18] = biological target: human Protein Phosphatase, Mg2+/Mn2+ Dependent 1A (PPM1A), PPM1A (gene 5494) (UniProt P35813); test: NVS_ENZ_hPPM1A: NovaScreen (NVS) Enzymatic Assay for human Protein Phosphatase, Mg2+/Mn2+ Dependent 1A (PPM1A) (AID 2283198)
# Procedure, shortened: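 Cell-free recombinant PPM1A phosphatase assay with fluorescent substrate, read 1 h after dosing by electrophoretic mobility shift. Chemicals screened in duplicate at 25 uM, then in concentration-response up to 50 uM; loss of activity versus DMSO.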
# [19] = biological target: human Matrix Metalloproteinase-2 (MMP2), MMP2 (gene 4313) (UniProt P08253); test: NVS_ENZ_hMMP2: NovaScreen (NVS) Enzymatic Assay for human Matrix Metalloproteinase-2 (MMP2) (AID 2283184)
# Procedure, shortened: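 Cell-free recombinant MMP2 activity with a fluorescent substrate, read 1 h after dosing. Primary screen in duplicate at 25 uM; actives then run in concentration series; loss of signal fitted versus DMSO.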
# [20] = biological target: human Matrix Metalloproteinase-7 (MMP7), MMP7 (gene 4316) (UniProt P09237); test: NVS_ENZ_hMMP7: NovaScreen (NVS) Enzymatic Assay for human Matrix Metalloproteinase-7 (MMP7) (AID 2283183)
# Procedure, shortened: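 Cell-free fluorescence enzymatic assay read 1 h after compound addition, activity loss analyzed against DMSO. Primary duplicate testing at 25 uM; compounds meeting threshold rerun in singleton concentration-response up to 50 uM.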
# Sequence of human Protein Tyrosine Phosphatase Non-receptor Type 1 (PTPN1), PTPN1 (gene 5770) (P18031 whole entry, looked up): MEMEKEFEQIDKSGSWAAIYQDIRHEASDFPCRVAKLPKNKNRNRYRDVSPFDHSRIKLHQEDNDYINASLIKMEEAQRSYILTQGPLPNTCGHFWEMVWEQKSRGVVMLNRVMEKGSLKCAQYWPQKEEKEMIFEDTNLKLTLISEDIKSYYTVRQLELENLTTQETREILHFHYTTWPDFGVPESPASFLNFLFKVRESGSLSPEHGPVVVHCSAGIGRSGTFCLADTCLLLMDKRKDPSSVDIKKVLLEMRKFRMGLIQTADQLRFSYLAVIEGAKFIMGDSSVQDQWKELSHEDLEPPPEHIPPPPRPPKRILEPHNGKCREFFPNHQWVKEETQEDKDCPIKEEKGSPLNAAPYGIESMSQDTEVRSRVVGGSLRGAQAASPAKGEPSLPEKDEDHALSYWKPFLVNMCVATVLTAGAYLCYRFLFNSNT
# Sequence of Mitogen-activated protein kinase 3 (Homo sapiens) (P27361 whole entry, looked up): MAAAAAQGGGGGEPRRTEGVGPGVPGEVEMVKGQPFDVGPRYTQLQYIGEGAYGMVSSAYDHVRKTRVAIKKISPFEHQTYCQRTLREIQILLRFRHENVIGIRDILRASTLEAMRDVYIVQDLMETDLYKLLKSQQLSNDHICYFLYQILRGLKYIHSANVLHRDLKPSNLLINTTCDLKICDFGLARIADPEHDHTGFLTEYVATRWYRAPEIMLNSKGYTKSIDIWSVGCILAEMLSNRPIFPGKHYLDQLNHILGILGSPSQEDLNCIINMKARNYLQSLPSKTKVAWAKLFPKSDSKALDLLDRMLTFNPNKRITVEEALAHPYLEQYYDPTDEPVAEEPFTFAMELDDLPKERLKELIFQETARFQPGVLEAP
# Sequence of Tyrosine-protein phosphatase non-receptor type 11 (Homo sapiens) (Q06124 whole entry, looked up): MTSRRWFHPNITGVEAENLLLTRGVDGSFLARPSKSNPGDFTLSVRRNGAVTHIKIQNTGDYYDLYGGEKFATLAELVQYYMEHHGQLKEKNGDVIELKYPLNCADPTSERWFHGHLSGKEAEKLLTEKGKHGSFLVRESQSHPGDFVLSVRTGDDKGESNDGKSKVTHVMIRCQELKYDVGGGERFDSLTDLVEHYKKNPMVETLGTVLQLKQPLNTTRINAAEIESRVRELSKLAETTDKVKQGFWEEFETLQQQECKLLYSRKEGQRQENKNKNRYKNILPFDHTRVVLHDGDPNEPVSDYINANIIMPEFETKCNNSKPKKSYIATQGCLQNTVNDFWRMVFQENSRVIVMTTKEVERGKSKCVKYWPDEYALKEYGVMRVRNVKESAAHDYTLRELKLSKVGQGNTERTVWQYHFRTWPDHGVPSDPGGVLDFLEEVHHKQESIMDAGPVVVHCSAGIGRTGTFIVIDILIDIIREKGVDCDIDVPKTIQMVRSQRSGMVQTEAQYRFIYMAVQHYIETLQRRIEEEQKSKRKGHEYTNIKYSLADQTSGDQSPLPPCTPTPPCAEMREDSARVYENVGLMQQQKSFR
# Sequence of human Phosphodiesterase 10 (PDE10), PDE10A (gene 10846) (Q9Y233 whole entry, looked up): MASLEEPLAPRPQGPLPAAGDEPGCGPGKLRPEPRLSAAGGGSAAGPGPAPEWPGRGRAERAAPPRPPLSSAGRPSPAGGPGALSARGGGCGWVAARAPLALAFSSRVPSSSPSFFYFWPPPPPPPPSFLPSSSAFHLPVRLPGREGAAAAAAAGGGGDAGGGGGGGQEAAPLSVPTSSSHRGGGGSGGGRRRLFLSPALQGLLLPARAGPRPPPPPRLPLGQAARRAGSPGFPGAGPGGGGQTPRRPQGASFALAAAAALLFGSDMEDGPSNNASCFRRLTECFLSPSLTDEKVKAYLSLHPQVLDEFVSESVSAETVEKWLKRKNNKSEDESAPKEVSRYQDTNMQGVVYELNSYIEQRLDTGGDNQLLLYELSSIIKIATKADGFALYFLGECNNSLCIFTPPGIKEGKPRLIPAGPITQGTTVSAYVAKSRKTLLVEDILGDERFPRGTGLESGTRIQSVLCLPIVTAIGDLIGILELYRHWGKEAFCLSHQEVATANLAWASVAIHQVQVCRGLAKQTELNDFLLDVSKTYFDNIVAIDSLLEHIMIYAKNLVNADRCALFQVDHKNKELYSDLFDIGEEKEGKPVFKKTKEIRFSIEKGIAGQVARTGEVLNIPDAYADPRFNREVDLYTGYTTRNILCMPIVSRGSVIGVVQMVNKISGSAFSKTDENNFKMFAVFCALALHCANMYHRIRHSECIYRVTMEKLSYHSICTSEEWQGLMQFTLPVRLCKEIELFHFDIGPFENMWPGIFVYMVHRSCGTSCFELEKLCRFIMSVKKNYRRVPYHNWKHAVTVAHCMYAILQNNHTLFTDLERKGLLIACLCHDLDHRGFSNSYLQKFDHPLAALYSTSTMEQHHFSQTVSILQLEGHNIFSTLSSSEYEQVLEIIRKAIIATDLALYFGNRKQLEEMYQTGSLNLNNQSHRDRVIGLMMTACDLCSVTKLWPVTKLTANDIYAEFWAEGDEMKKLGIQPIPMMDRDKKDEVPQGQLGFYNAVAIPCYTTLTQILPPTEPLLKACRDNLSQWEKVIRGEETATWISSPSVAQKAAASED
# Sequence of human Mitogen- and Stress-activated Protein Kinase-1 (Msk1), RPS6KA5 (gene 9252) (O75582 whole entry, looked up): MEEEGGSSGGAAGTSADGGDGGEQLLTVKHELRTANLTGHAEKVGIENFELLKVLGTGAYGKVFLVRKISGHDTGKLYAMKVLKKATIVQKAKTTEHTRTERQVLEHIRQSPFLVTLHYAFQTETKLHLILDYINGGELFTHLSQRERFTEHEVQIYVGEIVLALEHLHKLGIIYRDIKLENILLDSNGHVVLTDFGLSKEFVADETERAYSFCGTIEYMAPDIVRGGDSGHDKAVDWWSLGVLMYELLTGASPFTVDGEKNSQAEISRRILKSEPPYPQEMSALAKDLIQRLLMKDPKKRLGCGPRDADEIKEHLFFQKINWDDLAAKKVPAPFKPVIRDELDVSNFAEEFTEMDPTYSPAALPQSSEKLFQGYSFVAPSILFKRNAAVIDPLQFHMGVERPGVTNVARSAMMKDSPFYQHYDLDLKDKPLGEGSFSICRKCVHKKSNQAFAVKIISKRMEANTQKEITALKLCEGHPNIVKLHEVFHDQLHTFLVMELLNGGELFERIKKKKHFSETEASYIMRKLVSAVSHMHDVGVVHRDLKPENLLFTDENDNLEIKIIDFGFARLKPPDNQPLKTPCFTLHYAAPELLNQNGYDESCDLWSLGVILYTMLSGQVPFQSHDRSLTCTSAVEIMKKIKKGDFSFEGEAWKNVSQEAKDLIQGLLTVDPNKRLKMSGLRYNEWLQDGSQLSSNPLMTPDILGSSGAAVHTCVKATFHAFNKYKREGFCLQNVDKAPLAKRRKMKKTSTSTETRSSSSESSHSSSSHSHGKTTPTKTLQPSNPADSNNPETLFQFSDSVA
# Sequence of human NIMA (Never In Mitosis Gene A)-Related Kinase 2 (NEK2), NEK2 (gene 4751) (P51955 whole entry, looked up): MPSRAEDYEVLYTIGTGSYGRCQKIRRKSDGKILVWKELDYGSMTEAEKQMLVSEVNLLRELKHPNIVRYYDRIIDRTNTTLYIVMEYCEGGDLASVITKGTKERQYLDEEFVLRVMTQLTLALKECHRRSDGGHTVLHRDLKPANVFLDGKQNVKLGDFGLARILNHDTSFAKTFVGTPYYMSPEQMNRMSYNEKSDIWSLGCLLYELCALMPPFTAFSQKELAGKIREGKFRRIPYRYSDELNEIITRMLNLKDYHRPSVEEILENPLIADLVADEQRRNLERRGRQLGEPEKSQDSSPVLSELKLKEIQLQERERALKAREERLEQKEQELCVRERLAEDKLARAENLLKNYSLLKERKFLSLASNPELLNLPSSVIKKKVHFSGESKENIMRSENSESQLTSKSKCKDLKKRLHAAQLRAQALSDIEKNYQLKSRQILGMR
# Sequence of human MAP Kinase-Activated Protein Kinase 2 (MAPKAPK2), MAPKAPK2 (gene 9261) (P49137 whole entry, looked up): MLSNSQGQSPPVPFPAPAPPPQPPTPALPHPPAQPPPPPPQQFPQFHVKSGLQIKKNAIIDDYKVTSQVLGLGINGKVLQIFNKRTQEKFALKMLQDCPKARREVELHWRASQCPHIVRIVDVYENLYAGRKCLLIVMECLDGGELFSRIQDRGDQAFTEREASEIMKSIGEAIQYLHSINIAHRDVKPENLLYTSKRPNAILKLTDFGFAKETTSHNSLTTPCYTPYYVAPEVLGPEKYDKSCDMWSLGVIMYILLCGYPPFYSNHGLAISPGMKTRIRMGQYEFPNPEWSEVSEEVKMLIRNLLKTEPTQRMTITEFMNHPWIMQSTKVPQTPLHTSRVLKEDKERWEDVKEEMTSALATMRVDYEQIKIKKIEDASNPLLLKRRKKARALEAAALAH
# Sequence of human p21 Activated Kinase 4 (PAK4), PAK4 (gene 10298) (O96013 whole entry, looked up): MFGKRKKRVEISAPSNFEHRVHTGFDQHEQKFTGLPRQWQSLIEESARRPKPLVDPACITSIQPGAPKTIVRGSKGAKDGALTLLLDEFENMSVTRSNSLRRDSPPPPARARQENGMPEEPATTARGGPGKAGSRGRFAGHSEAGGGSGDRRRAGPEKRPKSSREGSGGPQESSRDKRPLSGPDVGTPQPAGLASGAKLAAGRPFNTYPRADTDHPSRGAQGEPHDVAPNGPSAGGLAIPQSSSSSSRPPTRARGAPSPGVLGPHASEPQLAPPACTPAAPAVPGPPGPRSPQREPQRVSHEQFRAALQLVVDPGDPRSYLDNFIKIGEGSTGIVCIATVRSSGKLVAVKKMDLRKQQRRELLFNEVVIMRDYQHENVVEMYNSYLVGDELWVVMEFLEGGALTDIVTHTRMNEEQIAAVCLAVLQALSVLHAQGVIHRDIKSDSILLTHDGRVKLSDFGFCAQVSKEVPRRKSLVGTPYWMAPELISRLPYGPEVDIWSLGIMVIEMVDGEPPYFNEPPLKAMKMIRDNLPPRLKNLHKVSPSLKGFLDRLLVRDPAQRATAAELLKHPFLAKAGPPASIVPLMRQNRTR
# Sequence of human Matrix Metalloproteinase-7 (MMP7), MMP7 (gene 4316) (P09237 whole entry, looked up): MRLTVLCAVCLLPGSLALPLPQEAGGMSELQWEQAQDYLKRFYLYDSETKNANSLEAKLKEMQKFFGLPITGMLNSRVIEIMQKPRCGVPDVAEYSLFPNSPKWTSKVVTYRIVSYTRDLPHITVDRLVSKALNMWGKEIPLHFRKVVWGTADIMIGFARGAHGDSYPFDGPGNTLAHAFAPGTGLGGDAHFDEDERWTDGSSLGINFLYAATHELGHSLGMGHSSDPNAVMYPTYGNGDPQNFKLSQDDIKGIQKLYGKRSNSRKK
compound,measurement,setting,value
N#Cc1cccnc1,outcome,[1],inactive
same,outcome,[2],inactive
same,outcome,[3],inactive
same,outcome,[4],inactive
same,outcome,[5],inactive
same,outcome,[6],inactive
same,AC50,[7],40.8 µM (active)
same,outcome,[8],inactive
same,outcome,[9],inactive
CCOP(=O)(OCC)OC(=CCl)c1ccc(Cl)cc1Cl,AC50,[10],22.8 µM (active)
C#CCOC(=O)/C=C(C)/C=C/CC(C)CCCC(C)C (stereo not drawn),AC50,[10],7.1 µM (active)
CCCCN(CCCC)C(=S)[S-].CCCCN(CCCC)C(=S)[S-].[Ni+2],AC50,[10],12.5 µM (active)
CC(C)(C#N)N=NC(C)(C)C#N,AC50,[10],6.44 µM (active)
OC[P+](CO)(CO)CO,AC50,[10],1.27 µM (active) and 3.16 µM (active)
same,AC50,[11],9.04 µM (active)
CCCCCCCCCCCCc1cccc(S(=O)(=O)O)c1,AC50,[2],34.3 µM (active)
same,AC50,[3],17.8 µM (active)
same,AC50,[12],9.41 µM (active)
same,AC50,[13],12.9 µM (active)
same,AC50,[14],25.2 µM (active)
same,AC50,[4],12.2 µM (active)
same,AC50,[6],29.9 µM (active)
same,AC50,[7],14.7 µM (active)
same,AC50,[15],7.17 µM (active)
same,AC50,[16],35.3 µM (active)
same,AC50,[8],14.8 µM (active)
same,AC50,[9],22.5 µM (active)
CN(C)C(=S)S,outcome,[5],inactive
same,outcome,[6],inactive
O=C1c2ccccc2C(=O)C1C(=O)C(c1ccccc1)c1ccc(Cl)cc1 (stereo not drawn),outcome,[1],inactive
same,AC50,[15],16.8 µM (active)
same,AC50,[9],9.45 µM (active)
CCCCCCCCCCCCOS(=O)(=O)O,AC50,[3],25.4 µM (active)
same,AC50,[12],7.91 µM (active)
same,outcome,[5],inactive
[Cl][Sn]([c]1ccccc1)([c]1ccccc1)[c]1ccccc1,outcome,[10],inactive
CC(C)(c1ccccc1)c1cc(-n2nc3ccccc3n2)c(O)c(C(C)(C)c2ccccc2)c1,AC50,[10],1.24 µM (active)
O=C(N[C@H]1CN2CCC1CC2)c1ccc2c(c1)OCCO2,outcome,[1],inactive
same,outcome,[2],inactive
same,outcome,[3],inactive
same,outcome,[5],inactive
same,outcome,[17],inactive
same,outcome,[6],inactive
same,outcome,[11],inactive
same,outcome,[18],inactive
Oc1c(Br)cc(Br)cc1Br,outcome,[10],inactive
BrCCCCBr,AC50,[10],15.3 µM (active)
same,AC50,[11],4.81 µM (active)
Clc1cccc(Cl)c1Cl,outcome,[3],inactive
same,AC50,[19],11.5 µM (active)
same,outcome,[14],inactive
same,outcome,[4],inactive
same,outcome,[5],inactive
C[N+](C)(C)Cc1ccccc1,AC50,[10],8.55 µM (active) and 5.15 µM (active)
COc1nn(C(=O)NS(=O)(=O)c2ccccc2OC(F)(F)F)c(=O)n1C,outcome,[1],inactive
same,outcome,[20],inactive
same,AC50,[5],17.4 µM (active)
same,AC50,[9],13.3 µM (active)
CC(C)O.CC(C)O.OCCN(CCO)CCO.OCCN(CCO)CCO.[Ti],AC50,[1],0.00287 µM (active)
same,AC50,[2],0.00624 µM (active)
same,AC50,[3],25 µM (active)
same,AC50,[14],0.109 µM (active)
same,AC50,[4],17.5 µM (active)
same,AC50,[5],0.00229 µM (active)
same,AC50,[6],0.00229 µM (active)
same,AC50,[8],0.00438 µM (active)
same,AC50,[9],13.6 µM (active)
COc1ccccc1N,outcome,[2],inactive
same,outcome,[11],inactive
same,AC50,[16],14.8 µM (active)
CC(C)(C)c1cc([N+](=O)[O-])cc(C(C)(C)C)c1O,AC50,[10],1.64 µM (active)
CC1(C)[C@H](C(=O)O[C@H](C#N)c2cccc(Oc3ccccc3)c2)[C@@H]1/C=C(\Cl)C(F)(F)F,AC50,[10],7.08 µM (active)
same,outcome,[7],inactive
same,outcome,[11],inactive
O=c1oc2ccccc2c(O)c1C(CC(O)c1ccc(-c2ccc(Br)cc2)cc1)c1ccccc1 (stereo not drawn),AC50,[10],0.436 µM (active)
CCOC(=O)CCN(SN(C)C(=O)Oc1cccc2c1OC(C)(C)C2)C(C)C,AC50,[10],3.66 µM (active)
Oc1c(Cl)cc(Cl)cc1Cl,outcome,[7],inactive
COC(=O)Nc1cccc(OC(=O)Nc2cccc(C)c2)c1,outcome,[7],inactive
